Compounds with a hit are over-represented: about 10% of the library has one in this group of screens.
G9a block: qHTS Assay for Inhibitors of Histone Lysine Methyltransferase G9a; Potency, µM (top dose mostly 102 µM), usual class: inhibitors; 350,000 compounds, 8.8% hits; G9a H3K9 monomethylation, AlphaScreen, 2 h; further: nearly all actives have a fitted effect of over 75% in size
Target sequence (Q96KQ7 913-1193 limits assumed): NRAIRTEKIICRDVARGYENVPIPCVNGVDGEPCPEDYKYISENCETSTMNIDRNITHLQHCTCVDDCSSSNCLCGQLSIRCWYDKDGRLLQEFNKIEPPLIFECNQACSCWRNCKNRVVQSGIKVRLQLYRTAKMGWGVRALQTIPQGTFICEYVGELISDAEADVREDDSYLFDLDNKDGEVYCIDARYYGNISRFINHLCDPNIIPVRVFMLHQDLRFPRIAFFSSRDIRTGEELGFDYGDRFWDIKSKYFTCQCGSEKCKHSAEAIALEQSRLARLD
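Signal arises when biotinylated H3K9 peptide, once monomethylated, bridges streptavidin donor and antibody-captured acceptor beads. Enzyme at 20 nM was preincubated 15 min with test compounds; peptide 500 nM and SAM 20 uM then reacted for 2 h.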
CtBP-E1A inh: qHTS Assay for Inhibitors of the CtBP/E1A Interaction; activity change, % (concentration not given with the values); 340,000 compounds, 0.49% hits; AID 651724, 2012; AlphaScreen GST-E1A/His-CtBP binding, 1536-well; stronger effect = lower value; CtBP / adenovirus E1A interaction (AlphaScreen); in the data active means activity change below about -65%; inconclusive means mostly about -30% to -63%
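In 5 uL wells, 23 nL compound meets equimolar GST-E1A and His-CtBP (5X stock 125 nM each) for 2 h, 37 °C. Beads (5X, 50 ug/mL) then 1 h, 37 °C, dark.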
JMJD2A Tudor inh: qHTS Assay for Inhibitors of JMJD2A-Tudor Domain; Lysine-specific demethylase 4A (Homo sapiens), O75164; AlphaScreen JMJD2A-Tudor / H3K4me3 peptide binding; Potency, µM (highest dose often 114 µM), actives largely listed as inhibitors; 390,000 compounds, 4.4% hits; AID 504339, 2011; further: nearly all actives have a fitted effect of over 50% in size
Six1-Eya2 blk: qHTS Assay for Inhibitors of the Six1/Eya2 Interaction; Homeobox protein SIX1 (Homo sapiens) + Protein phosphatase EYA2 (Homo sapiens), …; AlphaScreen GST-Six1/His-Eya2 binding, biochemical; stronger effect = lower value; activity change, % (test concentration not listed); 360,000 compounds, 0.56% hits; in the data active means activity change below about -65%; inconclusive means mostly about -30% to -63%
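AlphaScreen luminescence read after one hour at 37 °C in darkness. Pin-transferred compounds met GST-Six1 and His-Eya2 protein (5X stock 250 nM/500 nM) plus glutathione donor and Ni-chelate acceptor beads (5X, 50 ug/mL).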
HP1b binding inh: HTS for Inhibitors of HP1-beta Chromodomain Interactions with Methylated Histone Tails; Chromobox protein homolog 1 (Homo sapiens), P83916; AlphaScreen HP1-beta / biotin-H3K9me3 peptide binding; Potency, µM (series often up to 114 µM), hits mostly inhibitors; 390,000 compounds, 0.56% hits; further: nearly all actives have a fitted effect of over 70% in size
Target sequence (P83916 whole entry, looked up): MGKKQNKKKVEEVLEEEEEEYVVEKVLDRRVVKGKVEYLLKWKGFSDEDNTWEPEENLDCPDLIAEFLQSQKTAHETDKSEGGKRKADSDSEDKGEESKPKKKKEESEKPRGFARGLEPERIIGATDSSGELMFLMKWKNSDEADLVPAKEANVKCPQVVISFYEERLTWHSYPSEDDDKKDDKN
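Compound inhibition of the preformed complex between 50 nM HP1-beta and 50 nM biotinylated H3K9me3 peptide was read by AlphaScreen. Buffer was PBS pH 7.4 with 0.01% Tween-20. Incubations ran 30 min at room temperature, with 10 ug/mL donor/acceptor beads.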
BAZ2B inh: qHTS Assay for Inhibitors of BAZ2B; Bromodomain adjacent to zinc finger domain protein 2B (Homo sapiens), Q9UIF8; AlphaScreen BAZ2B-H3K14Ac peptide displacement; AID 504333, 2011; 360,000 compounds, 4.4% hits; Potency, µM (doses to about 114 µM), usual class: inhibitors; further: nearly all actives have a fitted effect of over 60% in size
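BAZ2B (50 nM) with biotin-H3(5-23)K14Ac peptide (50 nM) in PBS pH 7.4, 0.01% Tween-20, preformed 30 min, then compound 30 min at room temperature; top concentration 110uM. AlphaScreen streptavidin donor/nickel chelate acceptor beads (10 ug/mL final), 20 min dark, signal read.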
Numbers stand for hits; . = inactive; ? = inconclusive; / = no result shown; ! = a repeat was not active; [ ] = dose if it differs, or a comment. Unless noted, the call rests on the fitted dose curve; in most records, active means well fitted inhibition curve with a large enough effect; inconclusive means small, poorly fitted or top-dose-only effect; inactive means no such curve, though single readings can be large or run the other way.

SMILES	G9a block	CtBP-E1A inh	JMJD2A Tudor inh	Six1-Eya2 blk	HP1b binding inh	BAZ2B inh
CC1(C)C2CCC(C2)C1(C)NC(=O)CNC1CCCCC1 (centres undefined)	13µM	.	.[11.4 µM]	.	.	50µM
Cc1nnc(NS(=O)(=O)c2ccc(N=Nc3ccc(N)nc3N)cc2)s1	/	?	50µM	?	?	/
N[C@H](C(=O)N[C@@H]1C(=O)N2C(C(=O)O)=C(Cl)CS[C@@H]12)c1ccccc1	8.9µM!	/	/	/	/	/
O=C(CC1C(=O)CCCC1=O)c1ccccc1	45µM	.	.	.	.	.
CCc1cccc(NC(=O)CCc2c(C)nc3c(-c4ccccc4)c(C)nn3c2C)c1	.	/	.	/	.	.
Cn1ccnc1SCC(=O)c1ccc(Br)cc1	50.1µM	.	?	.	.	?
COc1ccc(-n2c(=O)c3ccccc3c3ccccc3c2=O)c(OC)c1	10µM	.	.	.	.	.
O=C(CSc1oc(-c2ccccc2)nc1S(=O)(=O)c1ccccc1)NCC1CCCO1 (centres undefined)	.	.	.	.	.	.
Cc1cccc(N2CCN(S(=O)(=O)c3cc(C(=O)Nc4ccccc4Cl)ccc3F)CC2)c1C	.	/	.	/	.	.
O=[N+]([O-])c1ccc(O)c(Nc2ncnc3ccc(Br)cc23)c1	?	.	.	.	?	?
CC(C)c1ccccc1OCCCN1CCCC1	40µM	/	32µM	.	?	?
O=C(O)c1cc(-c2ccc(N3CCOCC3)cc2)nn1-c1ccc(F)cc1F	45µM	.	.	.	.	.
COc1ccc(C/C(C)=N/NC(=S)Nc2ccc(C(C)C)cc2)cc1	7.9µM	.	7.9µM	.	.	.
C#CCOCCOCCOCCNc1nc(N2CCN(C(=O)C(Cc3ccc(O)cc3)n3cc(C(N)C(C)CC)nn3)CC2)nc(N2CCN(C(=O)C(Cc3ccc(O)cc3)n3cc(C(N)C(C)CC)nn3)CC2)n1 (centres undefined)	?	.	35µM	.	.	50µM
O=C1C2C3C=CC(C3)C2C(=O)N1Cc1ccccc1 (centres undefined)	.[12.7 µM]	.	.	.	.	.
Cn1nc(C(=O)N2CCCC2)c2ccccc2c1=O	.	.	.	.	.	.
Oc1ccc(/C=N/N=C/c2ccc(O)cc2)cc1	?	.	.	.	.	.
O=[N+]([O-])c1ccc(Nc2ccccc2)c2nonc12	45µM	/	56µM	.	?	40µM
CC(=O)c1ccc(NC(=O)Cn2c(=O)cc(C)c3c(C)nn(-c4cccc(F)c4)c32)cc1	.	/	.	/	.	.
O=C1C2C3C=CC(CO)(O3)C2C(=O)N1c1ccc(-c2ccccc2)cc1 (centres undefined)	1µM	/	/	/	/	.
COc1ccc(CNCc2ccc(C(=O)O)s2)cc1	.	/	.	/	.	.
NC(=O)c1c(NC(=O)C2CC=CCC2C(=O)O)sc2c1CCCCC2 (centres undefined)	8.9µM	.	56µM	.	?	?
Clc1ccc(CSc2nc3ncccc3[nH]2)cc1	.	/	.	/	.	.
COc1ccc(C2C(C(C)=O)=C(O)C(=O)N2c2cccnc2)cc1OC (centres undefined)	?	.	79.4µM	.	.	?
CCOc1ccccc1NC(=S)N1CCN(c2ccc(OC)cc2)CC1	?	.	?	.	.	?
Cc1ccc(CN2CCN(/N=C/c3ccc(C(=O)O)cc3)CC2)c(C)c1	?	.	.	.	.	?
CCCC(=O)Nc1ccc(N2CCCCC2)cc1	?	.	.[11.4 µM]	.	.	.
COc1ccc(/C=N/N(Cc2ccccc2)c2ccccc2)cc1O	28.2µM	.	10µM	?	39.8µM	28.2µM
COc1ccc(-c2nc3ccccc3s2)cc1NC(=O)c1ccc(C#N)cc1F	.	/	.	/	.	.
